Data on 18 compounds can be found in the supplement of paper PMC10646978.

What all share (details): modulator concentration 10 µM
Assay [1] relates to RAW-Dual (murine macrophage reporter line). Description: NF-kB reporter (SEAP) activity fold change vs agonist alone; higher = enhanced NF-kB activity. The method in brief:
(§1)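 Overnight stimulation with a PRR agonist followed pre-incubation for 1 hour at 37 °C with compound at 10 μM final. This was done in RAW-Dual murine macrophage reporter cells seeded at 50 000 per well in 384-well plates. NF-κB (SEAP, QUANTI-Blue absorbance at 620 nm) and IRF (Lucia luciferase, QUANTI-Luc luminescence) were read from the supernatant. Each reporter's fold change relative to the mean agonist-only control on the same plate was averaged over replicate plates.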

For assay [2] the test system is unchanged. As to the kind of experiment: IRF reporter (Lucia luciferase) activity fold change vs agonist alone; higher = enhanced IRF activity. In a few lines:
as §1

Assay [3] shares this test system. As to the kind of experiment: viability score (confluency relative to resting cells, overnight) (fraction); higher = more viable, active = viable (0.7 or more). The method in brief:
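RAW-Dual macrophages in 384-well plates were exposed overnight to compound at 10 μM final. Confluency was imaged with IncuCyte, and two confluency masks were generated with IncuCyte software over all imaged wells. The viability score is confluency expressed relative to resting cells. Compounds were called viable if both masks exceeded 70% of resting cells.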

The mark [4] stands for this setting: agonist: CpG ODN 1826 0.5 ug/mL.

± gives the standard deviation.

For the compound `COc1ccc(C(=O)Oc2ccc(-c3ccc(C)cc3)cc2)cc1OC`, the values for the NF-kB reporter in assay [1] (setting [4]), in assay [1] (agonist: LPS 0.1 ug/mL) and in assay [1] (agonist: MPLA […]) were 0.744 ± 0.058, 0.892 ± 0.042 and 1 ± 0.09, respectively. For the same compound, the IRF reporter in assay [2] (agonist: 3'3'-cGAMP 10 ug/mL) came out at 0.957 ± 0.069; in assay [2] (agonist: LPS 0.1 ug/mL) it was 1.22 ± 0.09; in assay [2] (agonist: MPLA […]) it was 1.27 ± 0.15. Besides, the viability score in assay [3] is 0.996 (active).

With `O=C(CCCCCN1C(=O)c2cccc3cccc(c23)C1=O)NCCCO`, the NF-kB reporter in assay [1] (setting [4]) was found to be 0.997 ± 0.08; in assay [1] (agonist: LPS 0.1 ug/mL), 0.993 ± 0.064; in assay [1] (agonist: MPLA […]) it was 0.919 ± 0.036. For the same compound, the IRF reporter in assay [2] (agonist: 3'3'-cGAMP 10 ug/mL) worked out at 1.02 ± 0.14; in assay [2] (agonist: LPS 0.1 ug/mL), 1.11 ± 0.053; in assay [2] (agonist: MPLA […]), 1.08 ± 0.082. Also, the viability score in assay [3] is 0.993 (active).

In the case of `CC(C)CC(C(=O)Nc1cccc(O)c1)N1C(=O)c2ccccc2C1=O` (stereo unspecified), the NF-kB reporter in assay [1] (setting [4]) is 0.947 ± 0.076; in assay [1] (agonist: LPS 0.1 ug/mL), 1.04 ± 0.099; in assay [1] (agonist: MPLA […]) it was 1.16 ± 0.083. For the same compound, the IRF reporter in assay [2] (agonist: 3'3'-cGAMP 10 ug/mL) came out at 1.04 ± 0.04; in assay [2] (agonist: LPS 0.1 ug/mL), 1.64 ± 0.15; in assay [2] (agonist: MPLA […]) it was 1.63 ± 0.14. Moreover, in assay [3], the viability score was 0.913 (active).

For `CCn1c(=O)c2c(nc(/C=C/c3ccc(OC)c(OC)c3)n2C)n(CC)c1=O`, the NF-kB reporter in assay [1] (setting [4]) came out at 1.56 ± 0.31; in assay [1] (agonist: LPS 0.1 ug/mL), 1.27 ± 0.33; in assay [1] (agonist: MPLA […]) it was 1.14 ± 0.094. For the same compound, the results for the IRF reporter in assay [2] (agonist: 3'3'-cGAMP 10 ug/mL), in assay [2] (agonist: LPS 0.1 ug/mL) and in assay [2] (agonist: MPLA […]) were 0.721 ± 0.044, 1.21 ± 0.27 and 1.32 ± 0.26, respectively. The viability score in assay [3] was 0.986 (active).

Turning to `CC(C)(C)C1CCc2c(sc(NC(=O)c3ccc(F)cc3)c2C(N)=O)C1` (stereo unspecified), the NF-kB reporter in assay [1] (setting [4]) turned out to be 0.981 ± 0.16; in assay [1] (agonist: LPS 0.1 ug/mL), 0.999 ± 0.12; in assay [1] (agonist: MPLA […]) it was 1 ± 0.13. Besides, the IRF reporter was 0.914 ± 0.041 in assay [2] (agonist: 3'3'-cGAMP 10 ug/mL), 1.24 ± 0.3 in assay [2] (agonist: LPS 0.1 ug/mL) and 1.24 ± 0.21 in assay [2] (agonist: MPLA […]). For the same compound, in assay [3], the viability score is 0.56 (inactive).

With `O=C(NN=Cc1c(O)ccc2ccccc12)c1ccncc1`, the NF-kB reporter is 2.37 ± 0.19 in assay [1] (setting [4]), 1.3 ± 0.086 in assay [1] (agonist: LPS 0.1 ug/mL) and 1.48 ± 0.052 in assay [1] (agonist: MPLA […]). The IRF reporter in assay [2] (agonist: 3'3'-cGAMP 10 ug/mL) turned out to be 0.75 ± 0.11; in assay [2] (agonist: LPS 0.1 ug/mL), 1.26 ± 0.1; in assay [2] (agonist: MPLA […]) it was 1.21 ± 0.2. In addition, the viability score in assay [3] was 0.965 (active).

`CCC(CNC(=O)Cc1c(F)cccc1Cl)(OC)c1ccccc1` (stereo unspecified): the figures for the NF-kB reporter in assay [1] (setting [4]), in assay [1] (agonist: LPS 0.1 ug/mL) and in assay [1] (agonist: MPLA […]) were 0.854 ± 0.06, 0.911 ± 0.091 and 1.06 ± 0.062, respectively. For the same compound, the IRF reporter turned out to be 0.955 ± 0.074 in assay [2] (agonist: 3'3'-cGAMP 10 ug/mL), 1.09 ± 0.2 in assay [2] (agonist: LPS 0.1 ug/mL) and 1.17 ± 0.37 in assay [2] (agonist: MPLA […]). The viability score in assay [3] was 0.825 (active).

As for `Cn1ncc(Cl)c1-c1cc(C(=O)N[C@H](CN)Cc2ccc(F)c(F)c2)oc1Cl`, the NF-kB reporter in assay [1] (setting [4]) worked out at 1.13 ± 0.34; in assay [1] (agonist: LPS 0.1 ug/mL), 1.49 ± 0.11; in assay [1] (agonist: MPLA […]) it was 1.48 ± 0.14. For the same compound, the IRF reporter in assay [2] (agonist: 3'3'-cGAMP 10 ug/mL) was determined as 0.363 ± 0.014; in assay [2] (agonist: LPS 0.1 ug/mL), 0.597 ± 0.064; in assay [2] (agonist: MPLA […]), 0.827 ± 0.079. The viability score in assay [3] was 0.661 (inactive).

For the compound `O=C(O)CCCNC(=O)c1cccc([N+](=O)[O-])c1`, the values for the NF-kB reporter in assay [1] (setting [4]), in assay [1] (agonist: LPS 0.1 ug/mL) and in assay [1] (agonist: MPLA […]) were 1.06 ± 0.14, 1.11 ± 0.082 and 0.983 ± 0.036, respectively. The IRF reporter in assay [2] (agonist: 3'3'-cGAMP 10 ug/mL) came out at 0.986 ± 0.14; in assay [2] (agonist: LPS 0.1 ug/mL), 1.11 ± 0.11; in assay [2] (agonist: MPLA […]), 1.05 ± 0.19. In addition, in assay [3], the viability score was 1 (active).

For `CCOc1ccc(S(=O)(=O)NCCn2nc(C3CC3)ccc2=O)cc1C`, the NF-kB reporter in assay [1] (setting [4]) came to 1.01 ± 0.063; in assay [1] (agonist: LPS 0.1 ug/mL) it was 1.07 ± 0.12; in assay [1] (agonist: MPLA […]), 1.04 ± 0.045. The IRF reporter amounted to 1.02 ± 0.051 in assay [2] (agonist: 3'3'-cGAMP 10 ug/mL), 0.993 ± 0.079 in assay [2] (agonist: LPS 0.1 ug/mL) and 0.875 ± 0.15 in assay [2] (agonist: MPLA […]). Moreover, in assay [3], the viability score was 0.982 (active).

Take `COc1cc(C)ccc1NC(=O)Cc1csc(NC(=O)Nc2ccccc2OC)n1`: the NF-kB reporter in assay [1] (setting [4]) is 1.32 ± 0.14; in assay [1] (agonist: LPS 0.1 ug/mL), 1.02 ± 0.074; in assay [1] (agonist: MPLA […]) it was 0.887 ± 0.1. Moreover, the results for the IRF reporter in assay [2] (agonist: 3'3'-cGAMP 10 ug/mL), in assay [2] (agonist: LPS 0.1 ug/mL) and in assay [2] (agonist: MPLA […]) were 0.978 ± 0.063, 0.793 ± 0.059 and 0.818 ± 0.26, respectively. Besides, the viability score in assay [3] is 1 (active).

For the compound `COC(c1ccccc1)(c1ccccc1)[C@H](Oc1nc(C)cc(C)n1)C(=O)O`, the values for the NF-kB reporter in assay [1] (setting [4]), in assay [1] (agonist: LPS 0.1 ug/mL) and in assay [1] (agonist: MPLA […]) were 1.32 ± 0.18, 1.08 ± 0.11 and 0.901 ± 0.055, respectively. Moreover, the IRF reporter is 1.05 ± 0.043 in assay [2] (agonist: 3'3'-cGAMP 10 ug/mL), 1.3 ± 0.14 in assay [2] (agonist: LPS 0.1 ug/mL) and 1.15 ± 0.11 in assay [2] (agonist: MPLA […]). The viability score in assay [3] was 1 (active).

On to `N[C@@H](CSCCCO)C(=O)O`, for which the values for the NF-kB reporter in assay [1] (setting [4]), in assay [1] (agonist: LPS 0.1 ug/mL) and in assay [1] (agonist: MPLA […]) were 0.987 ± 0.073, 1.01 ± 0.051 and 0.937 ± 0.033, respectively. For the same compound, the IRF reporter was determined as 0.922 ± 0.077 in assay [2] (agonist: 3'3'-cGAMP 10 ug/mL), 0.995 ± 0.047 in assay [2] (agonist: LPS 0.1 ug/mL) and 0.971 ± 0.089 in assay [2] (agonist: MPLA […]). In addition, the viability score in assay [3] is 1 (active).

For the compound `CSc1nc(C(C)(C)C)cc(C(F)(F)F)c1C#N`, the results for the NF-kB reporter in assay [1] (setting [4]), in assay [1] (agonist: LPS 0.1 ug/mL) and in assay [1] (agonist: MPLA […]) were 0.738 ± 0.061, 0.955 ± 0.15 and 1.12 ± 0.049, respectively. Also, the IRF reporter in assay [2] (agonist: 3'3'-cGAMP 10 ug/mL) was 0.998 ± 0.05; in assay [2] (agonist: LPS 0.1 ug/mL) it was 0.855 ± 0.12; in assay [2] (agonist: MPLA […]) it was 0.923 ± 0.26. For the same compound, the viability score in assay [3] was 0.996 (active).

For the compound `Cc1cccc(Cn2cc(C=C3SC(=S)NC3=O)c3ccccc32)c1`, the NF-kB reporter is 0.681 ± 0.067 in assay [1] (setting [4]), 0.893 ± 0.043 in assay [1] (agonist: LPS 0.1 ug/mL) and 1 ± 0.088 in assay [1] (agonist: MPLA […]). Further, the IRF reporter was 0.844 ± 0.045 in assay [2] (agonist: 3'3'-cGAMP 10 ug/mL), 0.955 ± 0.1 in assay [2] (agonist: LPS 0.1 ug/mL) and 1.09 ± 0.17 in assay [2] (agonist: MPLA […]). The viability score in assay [3] is 1.02 (active).

Consider `CC(C)NCC(O)COc1ccc(CCOCC2CC2)cc1.Cl` (stereo unspecified), for which the NF-kB reporter in assay [1] (setting [4]) was 0.952 ± 0.13; in assay [1] (agonist: LPS 0.1 ug/mL) it was 1.2 ± 0.25; in assay [1] (agonist: MPLA […]) it was 0.968 ± 0.068. The IRF reporter was 0.907 ± 0.032 in assay [2] (agonist: 3'3'-cGAMP 10 ug/mL), 1.57 ± 0.17 in assay [2] (agonist: LPS 0.1 ug/mL) and 1.31 ± 0.1 in assay [2] (agonist: MPLA […]). The viability score in assay [3] was 0.981 (active).

With `CC(Nc1ccc(N)cc1)=C1C(=O)c2ccccc2C1=O`, the NF-kB reporter in assay [1] (setting [4]) stood at 0.913 ± 0.083; in assay [1] (agonist: LPS 0.1 ug/mL) it was 0.855 ± 0.043; in assay [1] (agonist: MPLA […]), 1.01 ± 0.09. For the same compound, the IRF reporter worked out at 0.888 ± 0.059 in assay [2] (agonist: 3'3'-cGAMP 10 ug/mL), 1.49 ± 0.1 in assay [2] (agonist: LPS 0.1 ug/mL) and 1.68 ± 0.15 in assay [2] (agonist: MPLA […]). For the same compound, in assay [3], the viability score was 1 (active).

Regarding `CCN(CCO)CCCC(C)Nc1ccnc2cc(Cl)ccc12.O=S(=O)(O)O` (stereo unspecified), the NF-kB reporter in assay [1] (setting [4]) amounted to 0.877 ± 0.037; in assay [1] (agonist: LPS 0.1 ug/mL), 0.984 ± 0.08; in assay [1] (agonist: MPLA […]), 1.44 ± 0.24. Moreover, the IRF reporter stood at 0.984 ± 0.049 in assay [2] (agonist: 3'3'-cGAMP 10 ug/mL), 1.08 ± 0.28 in assay [2] (agonist: LPS 0.1 ug/mL) and 1.15 ± 0.42 in assay [2] (agonist: MPLA […]). Further, the viability score in assay [3] is 1 (active).
